From PubChem BioAssay (NCI) come the findings set out here.

SMILES strings stand for the structures. Several values for one entry are separate records, joined by “and”; a condition that tells them apart may be missing. Equal values may be shown once. The panel holds about 79,000 compounds, 15% with a hit somewhere; the sample as a whole holds those more often. The source holds several records for some structures; these can differ, active in one and inactive in another. Activity calls are given as the source filed them. No stated cut-off is given here; in the data, active means growth inhibition above about 70%; inactive means the rest.

Experiment [1] can be described thus: NCI Yeast Anticancer Drug Screen. Data for the rad50 strain (AID 155).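 Further: 0% = growth of vehicle-only cultures of the same strain.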 Particulars: S. cerevisiae rad50 strain growth inhibition, stronger effect = higher value. An outline of the steps:
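Genetically altered yeast (DNA repair pathway); compound treatment; growth inhibition vs vehicle ctrl.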

A short description of experiment [2]: NCI Yeast Anticancer Drug Screen. Data for the mec2-1 strain (AID 157). As to conditions: S. cerevisiae mec2-1 strain, stronger effect = higher value. The method, boiled down: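 Mutant yeast (mec2-1) grown with compound; growth inhibition relative to vehicle control reported.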
Experiment [3] in a line: NCI Yeast Anticancer Drug Screen. Data for the sgs1 mgt1 strain (AID 161).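 Further: 0% = growth of cultures given vehicle only.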 Particulars: S. cerevisiae sgs1 mgt1 strain, stronger effect = higher value. The method, boiled down:
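Yeast cells carrying a defined DNA-repair defect were exposed to test compounds. Growth inhibition was measured relative to vehicle-treated controls.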

The nature of experiment [4]: NCI Yeast Anticancer Drug Screen. Data for the cln2 rad14 strain (AID 165).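 Further: 0% = growth equal to vehicle treated cultures.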 Particulars: S. cerevisiae cln2 rad14 strain, stronger effect = higher value. An outline of the steps: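 Readout is yeast growth inhibition versus vehicle-treated controls, using a strain with cln2 and rad14 alterations exposed to compound.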
The nature of experiment [5]: NCI Yeast Anticancer Drug Screen. Data for the bub3 strain (AID 167). As to conditions: S. cerevisiae bub3 mutant strain, stronger effect = higher value. An outline of the steps: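 Yeast carrying a defined mutation is treated with each compound, and growth is compared with that of vehicle-exposed cells to give inhibition.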
A short description of experiment [6]: NCI Yeast Anticancer Drug Screen. Data for the mlh1 rad18 strain (AID 175). Particulars: S. cerevisiae mlh1 rad18 strain growth inhibition, stronger effect = higher value. An outline of the steps: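 Genetically defined yeast (DNA repair-deficient) exposed to compounds; growth inhibition determined relative to vehicle.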
[7] abbreviates: at 5.0 µM (retest, dose inferred, filed as 0.5).
[8] abbreviates: at 50.0 µM (retest, dose inferred, filed as 5.0).

On to `O=C(Nc1ccc(C(=O)O)c(O)c1)c1ccccc1`, for which the growth inhibition in experiment [1] (setting [7]) was -2% (inactive); in experiment [1] (setting [8]), 40% (inactive); in experiment [1] (at 50.0 µM) it was 1.35% (inactive) and -5.6% (inactive); in experiment [2] (setting [7]), -12% (inactive); in experiment [2] (setting [8]), -26% (inactive); in experiment [2] (at 50.0 µM), 0.7% (inactive) and -0.4% (inactive). Moreover, the growth inhibition in experiment [3] (setting [7]) is 0% (inactive); in experiment [3] (setting [8]) it was 0% (inactive); in experiment [3] (at 50.0 µM), -20% (inactive) and 3.05% (inactive); in experiment [4] (setting [7]), -4% (inactive); in experiment [4] (setting [8]), -5% (inactive); in experiment [4] (at 50.0 µM) it was -26.9% (inactive) and 14.5% (inactive). Further, the growth inhibition in experiment [5] (setting [7]) is 1% (inactive); in experiment [5] (setting [8]), 6% (inactive); in experiment [5] (at 50.0 µM), 15.7% (inactive) and 12.3% (inactive); in experiment [6] (setting [7]), -3% (inactive); in experiment [6] (setting [8]) it was 6% (inactive); in experiment [6] (at 50.0 µM), 8.1% (inactive) and -3.2% (inactive).
Take `OCC(O)C(O)C(O)C(/C=N/Nc1ccccc1)=N/Nc1ccccc1` (stereo unspecified): the growth inhibition in experiment [1] (setting [7]) was 2% (inactive); in experiment [1] (setting [8]), -13% (inactive); in experiment [1] (at 50.0 µM) it was 40.5% (inactive) and 21.7% (inactive) and 50.6% (inactive); in experiment [2] (setting [7]) it was -2% (inactive); in experiment [2] (setting [8]), -34% (inactive); in experiment [2] (at 50.0 µM), -5.35% (inactive) and -4.3% (inactive) and 15.8% (inactive). For the same compound, the growth inhibition is 2% (inactive) in experiment [3] (setting [7]); -9% (inactive) in experiment [3] (setting [8]); 55.5% (inactive) and 27.6% (inactive) and 33% (inactive) in experiment [3] (at 50.0 µM); 5% (inactive) in experiment [4] (setting [7]); -12% (inactive) in experiment [4] (setting [8]); 5.55% (inactive) and -6.8% (inactive) and -39.8% (inactive) in experiment [4] (at 50.0 µM). The growth inhibition is 5% (inactive) in experiment [5] (setting [7]); 8% (inactive) in experiment [5] (setting [8]); -12.9% (inactive) and -5.05% (inactive) and -1.05% (inactive) in experiment [5] (at 50.0 µM); 20% (inactive) in experiment [6] (setting [7]); 0% (inactive) in experiment [6] (setting [8]); 24.9% (inactive) and 21.1% (inactive) and 48.2% (inactive) in experiment [6] (at 50.0 µM).
Consider `O=C(CCN1CCN2c3ccccc3CCC2C1)c1ccc(F)cc1` (stereo unspecified), for which the growth inhibition in experiment [1] (setting [7]) is 51% (inactive) and 17% (inactive); in experiment [1] (setting [8]), 86% (active) and 98% (active); in experiment [1] (at 50.0 µM) it was 95.7% (active) and 83.2% (active); in experiment [2] (setting [7]), 63% (inactive) and 22% (inactive); in experiment [2] (setting [8]), 88% (active) and 97% (active); in experiment [2] (at 50.0 µM), 91.5% (active) and 43.5% (inactive). Moreover, the growth inhibition in experiment [3] (setting [7]) was 74% (active) and -2% (inactive); in experiment [3] (setting [8]), 96% (active) and 100% (active); in experiment [3] (at 50.0 µM), 97.2% (active) and 89.7% (active); in experiment [4] (setting [7]), 65% (inactive) and -5% (inactive); in experiment [4] (setting [8]) it was 64% (inactive) and 98% (active); in experiment [4] (at 50.0 µM), 93.5% (active) and 22.4% (inactive). Moreover, the growth inhibition was 60% (inactive) and 78% (active) in experiment [5] (setting [7]); 84% (active) and 99% (active) in experiment [5] (setting [8]); 97.8% (active) and 95.2% (active) in experiment [5] (at 50.0 µM); 82% (active) and 40% (inactive) in experiment [6] (setting [7]); 96% (active) and 99% (active) in experiment [6] (setting [8]); 98.5% (active) and 45% (inactive) in experiment [6] (at 50.0 µM).
As to `O=NC1C(Br)C2CC1C1C(Cl)C(Cl)CC21` (stereo unspecified), the growth inhibition in experiment [1] (setting [7]) is 6% (inactive); in experiment [1] (setting [8]) it was 10% (inactive); in experiment [1] (at 50.0 µM), 58.7% (inactive); in experiment [2] (setting [7]) it was 12% (inactive); in experiment [2] (setting [8]), 13% (inactive); in experiment [2] (at 50.0 µM) it was 29.9% (inactive). The growth inhibition is -5% (inactive) in experiment [3] (setting [7]); 6% (inactive) in experiment [3] (setting [8]); 76.8% (active) in experiment [3] (at 50.0 µM); -2% (inactive) in experiment [4] (setting [7]); -7% (inactive) in experiment [4] (setting [8]); 44.1% (inactive) in experiment [4] (at 50.0 µM). In addition, the growth inhibition in experiment [5] (setting [7]) was 1% (inactive); in experiment [5] (setting [8]) it was -6% (inactive); in experiment [5] (at 50.0 µM), 10.1% (inactive); in experiment [6] (setting [7]) it was 25% (inactive); in experiment [6] (setting [8]), 66% (inactive); in experiment [6] (at 50.0 µM), 49.2% (inactive).
Take `Nc1nnc(/C=C/c2ccccc2)o1`: the growth inhibition was 2% (inactive) in experiment [1] (setting [7]); -22% (inactive) in experiment [1] (setting [8]); 19.5% (inactive) in experiment [1] (at 50.0 µM); 8% (inactive) in experiment [2] (setting [7]); -21% (inactive) in experiment [2] (setting [8]); -21.6% (inactive) in experiment [2] (at 50.0 µM). Further, the growth inhibition in experiment [3] (setting [7]) is -8% (inactive); in experiment [3] (setting [8]), -9% (inactive); in experiment [3] (at 50.0 µM), -4.6% (inactive); in experiment [4] (setting [7]), 1% (inactive); in experiment [4] (setting [8]), -4% (inactive); in experiment [4] (at 50.0 µM), 42.2% (inactive). Further, the growth inhibition in experiment [5] (setting [7]) is 1% (inactive); in experiment [5] (setting [8]), -4% (inactive); in experiment [5] (at 50.0 µM) it was -1.9% (inactive); in experiment [6] (setting [7]), 7% (inactive); in experiment [6] (setting [8]), 21% (inactive); in experiment [6] (at 50.0 µM), -10.2% (inactive).
Consider `O=[N+]([O-])c1ccc(OCCN(Cc2ccccc2)Cc2ccccc2)c([N+](=O)[O-])c1`, for which the growth inhibition in experiment [1] (setting [7]) is 3% (inactive); in experiment [1] (setting [8]), 70% (active); in experiment [1] (at 50.0 µM), 71.5% (active); in experiment [2] (setting [7]), 3% (inactive); in experiment [2] (setting [8]), 38% (inactive); in experiment [2] (at 50.0 µM), 59.2% (inactive). Besides, the growth inhibition in experiment [3] (setting [7]) is -11% (inactive); in experiment [3] (setting [8]), 61% (inactive); in experiment [3] (at 50.0 µM) it was 60.4% (inactive); in experiment [4] (setting [7]), 4% (inactive); in experiment [4] (setting [8]), 24% (inactive); in experiment [4] (at 50.0 µM), 34.1% (inactive). Besides, the growth inhibition in experiment [5] (setting [7]) was 3% (inactive); in experiment [5] (setting [8]), 54% (inactive); in experiment [5] (at 50.0 µM), 71.5% (active); in experiment [6] (setting [7]), 5% (inactive); in experiment [6] (setting [8]), 58% (inactive); in experiment [6] (at 50.0 µM), 74.8% (active).
`CCN(CC)CCCn1c2cc(=O)c(=O)cc-2[nH]c2cc(C)ccc21`: the growth inhibition in experiment [1] (setting [7]) is 1% (inactive); in experiment [1] (setting [8]), 58% (inactive); in experiment [1] (at 50.0 µM), 10.4% (inactive); in experiment [2] (setting [7]) it was 2% (inactive); in experiment [2] (setting [8]), 27% (inactive); in experiment [2] (at 50.0 µM), -4.3% (inactive). Moreover, the growth inhibition in experiment [3] (setting [7]) was 2% (inactive); in experiment [3] (setting [8]), 74% (active); in experiment [3] (at 50.0 µM) it was 23.6% (inactive); in experiment [4] (setting [7]) it was 5% (inactive); in experiment [4] (setting [8]), 55% (inactive); in experiment [4] (at 50.0 µM) it was -15.4% (inactive). The growth inhibition in experiment [5] (setting [7]) is 3% (inactive); in experiment [5] (setting [8]), 51% (inactive); in experiment [5] (at 50.0 µM) it was -8.05% (inactive); in experiment [6] (setting [7]), 3% (inactive); in experiment [6] (setting [8]), 52% (inactive); in experiment [6] (at 50.0 µM) it was 40% (inactive).
